Binding signal data for one sequence are collected here from paper PMC7862700, “An all-to-all approach to the identification of sequence-specific readers for epigenetic DNA modifications on cytosine”.

Experiment in all cases: DAPPL (digital affinity profiling via proximity ligation, sequencing); 10 mM Tris-HCl pH 7.5, 50 mM NaCl, 1 mM DTT, 4% glycerol, room temperature, 30 min; GST-TFs on glutathione beads, 16-mer random dsDNA library, 0.1% formaldehyde crosslink after washing; high values mean tight binding
Common to all, as to conditions: protein: recombinant; tags: N-terminal GST; dsDNA, one strand shown

One experiment concerns the target T1, FLI1 (Homo sapiens, UniProt Q01543 1-452).
T1 sequence: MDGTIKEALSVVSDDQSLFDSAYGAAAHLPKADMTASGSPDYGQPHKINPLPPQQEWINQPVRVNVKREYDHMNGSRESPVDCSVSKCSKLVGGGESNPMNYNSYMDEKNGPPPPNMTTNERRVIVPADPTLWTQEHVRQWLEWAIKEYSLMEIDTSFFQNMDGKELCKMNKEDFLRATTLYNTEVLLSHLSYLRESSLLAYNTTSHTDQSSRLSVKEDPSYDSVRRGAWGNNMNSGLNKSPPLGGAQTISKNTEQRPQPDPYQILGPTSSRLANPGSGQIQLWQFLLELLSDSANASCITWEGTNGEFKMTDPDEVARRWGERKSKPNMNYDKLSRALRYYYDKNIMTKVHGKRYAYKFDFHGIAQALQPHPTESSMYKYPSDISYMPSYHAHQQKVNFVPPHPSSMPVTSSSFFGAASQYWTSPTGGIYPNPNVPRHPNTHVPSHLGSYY
Put shortly: (§1)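 Binding signal is each hexamer's read frequency for a factor divided by its frequency in the tag-only sample. The factors were GST-fused human transcription factors from yeast, captured on glutathione beads, DNA-barcoded and pooled with that sample. Pools were incubated with 200 nmole of a random double-stranded 16-mer DNA library in Tris/NaCl/DTT/glycerol buffer at room temperature for 30 min, then washed, crosslinked with 0.1% formaldehyde, proximity-ligated with BsaI/T4 ligase (1 h, 37 °C), PCR-amplified and sequenced on an Illumina NextSeq500.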

A further experiment deals with T2, ELK1 (Homo sapiens, UniProt P19419 1-428).
T2 sequence: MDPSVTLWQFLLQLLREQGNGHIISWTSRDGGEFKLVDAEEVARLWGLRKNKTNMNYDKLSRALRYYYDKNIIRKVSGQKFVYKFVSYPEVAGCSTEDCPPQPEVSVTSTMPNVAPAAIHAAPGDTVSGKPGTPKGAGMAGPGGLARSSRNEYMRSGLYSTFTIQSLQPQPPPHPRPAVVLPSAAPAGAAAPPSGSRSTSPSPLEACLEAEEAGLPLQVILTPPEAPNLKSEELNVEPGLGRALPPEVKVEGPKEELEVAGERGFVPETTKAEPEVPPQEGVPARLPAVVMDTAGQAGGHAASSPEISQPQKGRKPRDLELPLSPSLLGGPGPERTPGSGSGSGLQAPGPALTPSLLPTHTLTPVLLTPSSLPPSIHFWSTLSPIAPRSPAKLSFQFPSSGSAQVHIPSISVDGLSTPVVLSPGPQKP
An outline of the steps: as §1

The next experiment concerns the target T3, GABPA (Homo sapiens, UniProt Q06546 1-454).
T3 sequence: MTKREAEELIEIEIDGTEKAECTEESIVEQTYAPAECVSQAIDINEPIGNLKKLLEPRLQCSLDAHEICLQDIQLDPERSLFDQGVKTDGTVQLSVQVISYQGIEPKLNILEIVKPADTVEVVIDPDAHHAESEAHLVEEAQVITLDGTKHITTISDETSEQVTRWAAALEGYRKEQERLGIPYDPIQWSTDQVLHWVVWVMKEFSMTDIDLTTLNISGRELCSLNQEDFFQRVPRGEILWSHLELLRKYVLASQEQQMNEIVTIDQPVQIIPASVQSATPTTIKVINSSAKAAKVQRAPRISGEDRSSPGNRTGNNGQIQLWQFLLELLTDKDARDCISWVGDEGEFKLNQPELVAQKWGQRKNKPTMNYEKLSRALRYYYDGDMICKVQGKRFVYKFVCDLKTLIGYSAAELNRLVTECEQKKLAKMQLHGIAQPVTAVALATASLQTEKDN
An outline of the steps:
as §1

In a further experiment the target is T4, ERG (Homo sapiens, UniProt P11308 1-479).
T4 sequence: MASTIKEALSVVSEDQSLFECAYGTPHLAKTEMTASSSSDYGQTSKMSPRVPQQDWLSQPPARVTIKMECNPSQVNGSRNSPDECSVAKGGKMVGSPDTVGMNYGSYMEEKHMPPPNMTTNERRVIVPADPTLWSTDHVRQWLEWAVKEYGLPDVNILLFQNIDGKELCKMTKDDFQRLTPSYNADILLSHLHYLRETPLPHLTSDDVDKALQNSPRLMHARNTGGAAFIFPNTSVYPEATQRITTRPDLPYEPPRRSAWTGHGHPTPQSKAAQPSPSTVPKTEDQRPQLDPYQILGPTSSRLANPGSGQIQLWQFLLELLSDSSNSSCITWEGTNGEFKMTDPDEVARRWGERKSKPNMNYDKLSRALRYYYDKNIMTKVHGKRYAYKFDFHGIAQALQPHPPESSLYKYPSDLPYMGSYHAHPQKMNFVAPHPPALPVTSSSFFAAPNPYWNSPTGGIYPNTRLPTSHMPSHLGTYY
Put shortly: as §1

For a further experiment, the target named is ELF1 (Homo sapiens, UniProt P32519 1-619). An outline of the steps:
as §1

In the next experiment the target is T5, EHF (Homo sapiens, UniProt Q9NZC4 1-300).
T5 sequence: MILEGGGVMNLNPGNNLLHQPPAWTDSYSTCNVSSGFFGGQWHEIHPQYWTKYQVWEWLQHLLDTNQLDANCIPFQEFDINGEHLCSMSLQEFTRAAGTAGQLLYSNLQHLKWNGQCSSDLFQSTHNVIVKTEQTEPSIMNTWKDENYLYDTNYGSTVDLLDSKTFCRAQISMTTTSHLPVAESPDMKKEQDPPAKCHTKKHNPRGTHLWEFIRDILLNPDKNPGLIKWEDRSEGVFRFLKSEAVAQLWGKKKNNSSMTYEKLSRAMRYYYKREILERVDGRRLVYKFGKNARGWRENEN
Put shortly: as §1

A further experiment deals with SPI1 (Homo sapiens, UniProt P17947 1-270). Put shortly:
as §1

For the next experiment, the target named is SPIB (Homo sapiens, UniProt Q01892 1-262). An outline of the steps:
as §1

The target of the next experiment is T6, ELK3 (Homo sapiens, UniProt P41970 1-407).
T6 sequence: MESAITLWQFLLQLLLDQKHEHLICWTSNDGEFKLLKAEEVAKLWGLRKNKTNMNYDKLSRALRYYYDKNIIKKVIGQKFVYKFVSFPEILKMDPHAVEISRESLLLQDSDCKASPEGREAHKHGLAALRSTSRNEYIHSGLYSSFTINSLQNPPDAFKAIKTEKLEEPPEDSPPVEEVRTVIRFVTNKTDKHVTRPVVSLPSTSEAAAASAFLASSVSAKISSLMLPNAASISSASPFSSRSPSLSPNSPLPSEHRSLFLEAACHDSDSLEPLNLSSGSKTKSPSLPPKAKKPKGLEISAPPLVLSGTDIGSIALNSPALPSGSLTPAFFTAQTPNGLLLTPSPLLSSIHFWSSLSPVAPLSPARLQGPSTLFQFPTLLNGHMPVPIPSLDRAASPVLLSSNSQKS
An outline of the steps: as §1

For the next experiment, the target named is T7, FEV (Homo sapiens, UniProt Q99581 1-238).
T7 sequence: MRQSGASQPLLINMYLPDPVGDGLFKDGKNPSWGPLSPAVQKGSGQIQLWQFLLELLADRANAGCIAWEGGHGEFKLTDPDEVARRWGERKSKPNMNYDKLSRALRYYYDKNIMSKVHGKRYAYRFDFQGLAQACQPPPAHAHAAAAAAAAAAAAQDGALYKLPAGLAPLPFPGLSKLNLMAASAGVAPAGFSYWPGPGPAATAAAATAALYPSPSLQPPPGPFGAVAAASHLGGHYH
Put shortly: as §1

A further experiment has as its target ETV5 (Homo sapiens, UniProt P41161 1-510). Put shortly:
as §1

A further experiment deals with T8, SPIC (Homo sapiens, UniProt Q8N5J4 1-248).
T8 sequence: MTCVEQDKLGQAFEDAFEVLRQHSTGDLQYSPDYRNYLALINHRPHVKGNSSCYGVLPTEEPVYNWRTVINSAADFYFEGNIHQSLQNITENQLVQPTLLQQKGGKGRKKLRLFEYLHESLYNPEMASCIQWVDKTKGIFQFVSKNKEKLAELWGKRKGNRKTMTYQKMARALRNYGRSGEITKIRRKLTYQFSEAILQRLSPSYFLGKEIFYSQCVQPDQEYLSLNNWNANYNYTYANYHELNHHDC
Put shortly:
as §1

In a further experiment the target is ELF4 (Homo sapiens, UniProt Q99607 1-663). An outline of the steps:
as §1

The target of the next experiment is T9, ELK4 (Homo sapiens, UniProt P28324-2 1-405).
T9 sequence: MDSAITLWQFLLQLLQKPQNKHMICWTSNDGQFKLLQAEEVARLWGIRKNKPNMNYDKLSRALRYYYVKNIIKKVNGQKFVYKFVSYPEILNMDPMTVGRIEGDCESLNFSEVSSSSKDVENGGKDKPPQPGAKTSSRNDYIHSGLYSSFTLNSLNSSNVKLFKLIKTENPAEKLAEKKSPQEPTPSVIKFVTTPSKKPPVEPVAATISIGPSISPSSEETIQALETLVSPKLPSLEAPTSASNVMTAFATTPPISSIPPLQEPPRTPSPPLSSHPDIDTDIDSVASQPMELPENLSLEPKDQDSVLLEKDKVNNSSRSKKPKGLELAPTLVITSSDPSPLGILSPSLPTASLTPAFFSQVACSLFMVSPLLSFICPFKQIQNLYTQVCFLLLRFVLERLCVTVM
Put shortly:
as §1

For another experiment, the target named is T10, ETV2 (Homo sapiens, UniProt O00321 1-342).
T10 sequence: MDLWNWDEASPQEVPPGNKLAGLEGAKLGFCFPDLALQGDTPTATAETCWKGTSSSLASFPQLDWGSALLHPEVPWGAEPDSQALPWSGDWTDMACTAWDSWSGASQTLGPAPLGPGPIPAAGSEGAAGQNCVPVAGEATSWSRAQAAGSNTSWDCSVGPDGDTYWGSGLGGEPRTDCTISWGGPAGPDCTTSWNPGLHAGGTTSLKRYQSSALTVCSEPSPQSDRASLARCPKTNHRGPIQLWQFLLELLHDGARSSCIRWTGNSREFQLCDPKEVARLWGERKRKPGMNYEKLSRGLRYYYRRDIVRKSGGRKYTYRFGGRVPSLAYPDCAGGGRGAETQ
An outline of the steps: as §1

The next experiment addresses T11, ELF3 (Homo sapiens, UniProt P78545 1-371).
T11 sequence: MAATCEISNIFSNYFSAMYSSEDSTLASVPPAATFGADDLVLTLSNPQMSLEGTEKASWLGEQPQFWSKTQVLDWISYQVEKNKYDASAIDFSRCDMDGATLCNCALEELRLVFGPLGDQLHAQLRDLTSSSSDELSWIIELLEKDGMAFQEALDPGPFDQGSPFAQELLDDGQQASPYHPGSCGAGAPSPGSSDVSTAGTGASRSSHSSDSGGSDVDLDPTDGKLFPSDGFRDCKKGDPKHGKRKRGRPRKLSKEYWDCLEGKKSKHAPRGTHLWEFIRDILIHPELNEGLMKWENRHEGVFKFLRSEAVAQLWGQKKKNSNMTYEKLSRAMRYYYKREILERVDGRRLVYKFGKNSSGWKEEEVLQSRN
Put shortly:
as §1

A further experiment deals with CRX (Homo sapiens, UniProt O43186 1-299). An outline of the steps:
as §1

For another experiment, the target named is ETV1 (Homo sapiens, UniProt P50549 1-477). An outline of the steps: as §1
ETV1, sequence (P50549 whole entry): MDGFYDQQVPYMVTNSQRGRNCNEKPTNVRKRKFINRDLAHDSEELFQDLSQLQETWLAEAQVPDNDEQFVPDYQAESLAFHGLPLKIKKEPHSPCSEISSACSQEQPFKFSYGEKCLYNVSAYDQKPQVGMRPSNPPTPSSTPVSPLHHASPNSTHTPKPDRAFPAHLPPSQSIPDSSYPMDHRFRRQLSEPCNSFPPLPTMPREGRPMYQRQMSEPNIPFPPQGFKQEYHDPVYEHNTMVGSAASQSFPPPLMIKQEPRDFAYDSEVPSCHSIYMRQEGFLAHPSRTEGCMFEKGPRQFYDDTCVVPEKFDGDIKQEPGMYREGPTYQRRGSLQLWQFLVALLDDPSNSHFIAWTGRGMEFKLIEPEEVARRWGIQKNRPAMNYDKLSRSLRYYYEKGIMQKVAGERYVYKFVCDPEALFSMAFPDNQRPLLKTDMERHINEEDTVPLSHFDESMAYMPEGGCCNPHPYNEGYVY

CRX, sequence (O43186 whole entry): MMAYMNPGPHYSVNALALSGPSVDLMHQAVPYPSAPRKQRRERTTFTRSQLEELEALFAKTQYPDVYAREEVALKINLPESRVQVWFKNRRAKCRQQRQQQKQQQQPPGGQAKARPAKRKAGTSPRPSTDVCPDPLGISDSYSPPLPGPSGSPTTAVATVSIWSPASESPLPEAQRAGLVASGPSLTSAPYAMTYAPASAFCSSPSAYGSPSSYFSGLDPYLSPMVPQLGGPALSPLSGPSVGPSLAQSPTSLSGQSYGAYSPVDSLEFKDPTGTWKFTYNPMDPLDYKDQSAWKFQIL
ELF1, sequence (P32519 whole entry): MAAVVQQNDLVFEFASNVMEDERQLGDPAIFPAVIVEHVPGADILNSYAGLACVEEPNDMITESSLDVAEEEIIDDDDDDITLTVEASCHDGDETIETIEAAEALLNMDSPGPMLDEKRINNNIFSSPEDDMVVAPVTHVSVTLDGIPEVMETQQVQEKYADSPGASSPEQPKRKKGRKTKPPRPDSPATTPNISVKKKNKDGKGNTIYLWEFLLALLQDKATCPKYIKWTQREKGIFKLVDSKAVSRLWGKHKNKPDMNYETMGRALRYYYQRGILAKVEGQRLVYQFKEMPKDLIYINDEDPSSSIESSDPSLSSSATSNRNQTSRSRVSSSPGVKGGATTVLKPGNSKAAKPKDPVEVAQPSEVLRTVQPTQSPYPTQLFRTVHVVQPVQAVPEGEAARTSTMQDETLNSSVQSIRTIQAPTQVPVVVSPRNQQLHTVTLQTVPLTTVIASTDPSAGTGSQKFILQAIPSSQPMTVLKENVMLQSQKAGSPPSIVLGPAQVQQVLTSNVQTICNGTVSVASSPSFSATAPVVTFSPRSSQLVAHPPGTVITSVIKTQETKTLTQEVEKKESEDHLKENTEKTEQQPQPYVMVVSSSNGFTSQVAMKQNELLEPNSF
ETV5, sequence (P41161 whole entry): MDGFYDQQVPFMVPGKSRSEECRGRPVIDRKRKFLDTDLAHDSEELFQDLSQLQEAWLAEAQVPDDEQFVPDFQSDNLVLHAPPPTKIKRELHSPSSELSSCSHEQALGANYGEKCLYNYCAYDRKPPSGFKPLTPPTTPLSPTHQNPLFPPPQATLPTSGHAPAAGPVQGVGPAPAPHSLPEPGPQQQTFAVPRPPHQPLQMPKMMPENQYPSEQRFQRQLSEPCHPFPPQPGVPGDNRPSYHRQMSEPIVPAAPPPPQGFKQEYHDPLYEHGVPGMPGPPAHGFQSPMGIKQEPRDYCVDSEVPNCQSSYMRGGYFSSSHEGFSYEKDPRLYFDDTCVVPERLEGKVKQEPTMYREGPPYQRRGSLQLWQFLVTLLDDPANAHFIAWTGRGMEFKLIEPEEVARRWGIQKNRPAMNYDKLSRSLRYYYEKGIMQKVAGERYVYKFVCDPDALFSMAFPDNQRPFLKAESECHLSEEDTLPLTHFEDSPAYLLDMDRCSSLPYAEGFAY
ELF4, sequence (Q99607 whole entry): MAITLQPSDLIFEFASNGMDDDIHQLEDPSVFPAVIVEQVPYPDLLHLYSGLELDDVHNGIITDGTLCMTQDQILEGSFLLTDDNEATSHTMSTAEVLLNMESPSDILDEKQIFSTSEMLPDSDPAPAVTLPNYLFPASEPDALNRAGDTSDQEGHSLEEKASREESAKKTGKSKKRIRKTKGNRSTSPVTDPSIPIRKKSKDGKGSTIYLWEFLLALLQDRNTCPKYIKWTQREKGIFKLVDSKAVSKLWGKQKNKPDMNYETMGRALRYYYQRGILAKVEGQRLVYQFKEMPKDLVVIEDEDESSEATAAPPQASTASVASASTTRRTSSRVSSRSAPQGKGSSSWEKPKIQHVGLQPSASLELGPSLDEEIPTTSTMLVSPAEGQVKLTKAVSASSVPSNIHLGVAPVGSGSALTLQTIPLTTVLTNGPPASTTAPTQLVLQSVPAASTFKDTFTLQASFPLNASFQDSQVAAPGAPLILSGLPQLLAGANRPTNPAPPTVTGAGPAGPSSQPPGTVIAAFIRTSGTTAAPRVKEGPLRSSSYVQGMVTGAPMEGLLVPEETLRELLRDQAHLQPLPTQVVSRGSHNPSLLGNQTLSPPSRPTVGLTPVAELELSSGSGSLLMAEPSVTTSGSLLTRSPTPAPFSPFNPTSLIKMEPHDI
SPIB, sequence (Q01892 whole entry): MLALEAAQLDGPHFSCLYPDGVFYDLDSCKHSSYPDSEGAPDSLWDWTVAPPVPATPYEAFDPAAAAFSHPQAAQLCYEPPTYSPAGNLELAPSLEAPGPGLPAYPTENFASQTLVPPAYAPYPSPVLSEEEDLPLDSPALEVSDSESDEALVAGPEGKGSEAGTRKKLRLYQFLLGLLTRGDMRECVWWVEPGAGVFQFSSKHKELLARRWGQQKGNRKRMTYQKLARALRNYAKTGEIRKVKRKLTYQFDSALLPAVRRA

In the case of CTCAGT, the binding signal in the experiment with FLI1 is 1.16 fold enrichment (6-mer frequency, TF over GST control); with ELK1, 1.21 fold enrichment (6-mer frequency, TF over GST control); with GABPA, 1.2 fold enrichment (6-mer frequency, TF over GST control); in the experiment with ERG, 1.13 fold enrichment (6-mer frequency, TF over GST control); in the experiment with ELF1 it was 1.22 fold enrichment (6-mer frequency, TF over GST control); with EHF it was 1.06 fold enrichment (6-mer frequency, TF over GST control). Moreover, the binding signal with SPI1 was 1.18 fold enrichment (6-mer frequency, TF over GST control); with SPIB, 1.14 fold enrichment (6-mer frequency, TF over GST control); with ELK3, 1.24 fold enrichment (6-mer frequency, TF over GST control); with FEV, 1.12 fold enrichment (6-mer frequency, TF over GST control); with ETV5, 1.14 fold enrichment (6-mer frequency, TF over GST control); with SPIC it was 1.24 fold enrichment (6-mer frequency, TF over GST control). For the same sequence, the binding signal was 1.21 fold enrichment (6-mer frequency, TF over GST control) with ELF4; 1.19 fold enrichment (6-mer frequency, TF over GST control) with ELK4; 1.2 fold enrichment (6-mer frequency, TF over GST control) in the experiment with ETV2; 1.35 fold enrichment (6-mer frequency, TF over GST control) with ELF3; 1.08 fold enrichment (6-mer frequency, TF over GST control) in the experiment with CRX; 1.12 fold enrichment (6-mer frequency, TF over GST control) in the experiment with ETV1.
